# Gal4-VP16 FLuc – Gal4-VP16 reporter inhibition counter-screen; Drosophila S2 Gal4-VP16 UAS-luciferase, luminescence, 20 h; Potency, µM (doses to about 53.6 µM), for the others: top-dose activity, negative = inhibition, actives largely listed as inhibitors; actives 3.5% (n = 310,000); AID 2546;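 further: Gal4-VP16 expression switched on by copper sulfate through the metallothionein promoter; on the % scale 0 is the no-effect control and ±100 the full control effect; nearly all actives have a fitted effect of over 50% in size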
# PINK1 modulator – changes PINK1 expression; PINK1 immunofluorescence, high-content cytometry, 24 h; Potency, µM (top dose mostly 76.6 µM), without a hit: at the top dose activation (PINK1 increase), most hits filed as activators; actives 0.2% (n = 410,000); AID 624263; active means well fitted activation curve with a large enough effect; inconclusive means small, poorly fitted or top-dose-only effect; cell line not stated here; further: % of control where 0% means no effect; nearly all actives have a fitted effect of over 65% in size
#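 Decision-based qHTS: stable cells, 24 h exposure to five compound concentrations, CCCP as control. Fixed cells stained for PINK1 plus nuclear, mitochondrial and cell markers, cytometer read.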
# RORg inh – inhibitors of mouse ROR gamma transcriptional activity; Drosophila S2 Gal4-RORgamma UAS-luciferase reporter, 20 h; actives 5.4% (n = 310,000); Potency, µM (series often up to 53.6 µM), inactives show at the top dose activity change, negative = inhibition, most hits filed as inhibitors; further: on the % scale 0 is the no-effect control and ±100 the full control effect; nearly all actives have a fitted effect of over 60% in size
# Target sequence (P51450 whole entry, looked up, the tested form may be a part): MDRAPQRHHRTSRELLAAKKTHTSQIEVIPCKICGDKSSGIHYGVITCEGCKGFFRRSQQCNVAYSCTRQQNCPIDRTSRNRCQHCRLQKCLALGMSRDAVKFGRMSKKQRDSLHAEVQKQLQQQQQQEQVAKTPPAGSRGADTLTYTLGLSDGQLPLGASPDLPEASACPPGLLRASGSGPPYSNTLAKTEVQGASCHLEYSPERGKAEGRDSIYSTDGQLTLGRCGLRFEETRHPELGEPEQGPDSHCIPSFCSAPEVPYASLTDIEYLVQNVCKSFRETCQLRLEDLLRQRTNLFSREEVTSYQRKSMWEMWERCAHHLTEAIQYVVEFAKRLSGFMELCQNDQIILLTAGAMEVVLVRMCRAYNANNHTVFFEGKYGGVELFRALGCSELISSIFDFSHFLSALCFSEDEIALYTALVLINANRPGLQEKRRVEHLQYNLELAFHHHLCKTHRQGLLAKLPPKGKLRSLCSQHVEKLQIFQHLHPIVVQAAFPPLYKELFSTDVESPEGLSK
#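 In this cell-based reporter format, copper sulfate (700 uM final) drives Gal4–ROR gamma fusion expression from a metallothionein promoter in Drosophila Schneider cells; compounds preincubated 1 hr, reporter read after 20 hr at ambient temperature.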
# Sfp inh – blocks B. subtilis Sfp PPTase activity | Q9F4F7 | Biochemical Sfp PPTase activity, qHTS | Potency, µM, without a hit: largest response in the series, negative = inhibition, most hits filed as inhibitors | actives 3.5% (n = 310,000) | AID 1490;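 further: the enzyme is Sfp with the accession as filed and its product quenches rhodamine fluorescence; 0% = enzyme reaction without inhibitor and -100% = no enzyme wells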
#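 Fluorescence-quenching assay: 15 nM Sfp-PPTase preincubated 15 min at room temperature with compound, then 5 uM rhodamine-CoA and 12.5 uM BHQ-2-labelled YbbR peptide added. Fluorescence (ex 525/em 598 nm) read at start and after 30 min; difference gives rate.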
# Epigenetic derep – derepresses silenced GFP reporter in murine cells; actives 0.2% (n = 280,000); Potency, µM (doses to about 53.9 µM), for the others: at the highest dose GFP activation, hits mostly activators; murine LDR cells, GFP reporter derepression, 30 h; further: % of control where 0% means no effect; nearly all actives have a fitted effect of over 60% in size
#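 In this reporter-derepression format, murine cells bearing a silenced integrated CMV-GFP locus incubate with test compound (30 h, 37 C), then are washed and imaged; fluorescent objects of 20–120 um count as induced cells.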
# ClpP mod – qHTS Assay for Activators of ClpP; actives 1.9% (n = 340,000); Potency, µM (titrated, usually from 57.5 µM), without a hit: top-dose activity change, negative = active; purified B. subtilis ClpP, FRET peptide cleavage, 20 min; active means well fitted falling curve with a large enough effect; inconclusive means small, poorly fitted or top-dose-only effect; inactive means no such curve, though single readings can be large or run the other way; further: the source files actives as falling curves though it sought activators and does not explain the sign; nearly all actives have a fitted effect of over 65% in size
# Target sequence (P80244 whole entry, looked up): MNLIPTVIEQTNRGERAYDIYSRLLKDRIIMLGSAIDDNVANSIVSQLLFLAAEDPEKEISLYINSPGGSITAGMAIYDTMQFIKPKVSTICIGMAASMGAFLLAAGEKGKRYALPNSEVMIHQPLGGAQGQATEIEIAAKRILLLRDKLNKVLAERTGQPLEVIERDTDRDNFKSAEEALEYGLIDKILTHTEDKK
#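 Buffer: 100 mM Tris/HCl pH8, 100 mM KCl, 0.05% low protease BSA, 2.5% glycerol, 0.01% Tween-20. ClpP 10 microg/mL final; 20 min RT; delta FRET normalized to ADEP and DMSO controls.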
# Active calls of the source: *; ? = inconclusive; . = no result given; [ ] = remark or other dose. A selection: hits, their analogues and other compounds. The true share with any hit is near 8.1%. Unless noted, the call rests on the fitted dose curve; in most records, active means well fitted curve in the direction sought with a large enough effect; inconclusive means small, poorly fitted or top-dose-only effect, or another doubt; inactive means no such curve, though single readings can be large; an effect the other way counts as inactive or inconclusive. Potency means the concentration at half of the fitted maximal effect.
SMILES,Gal4-VP16 FLuc,PINK1 modulator,RORg inh,Sfp inh,Epigenetic derep,ClpP mod
COc1ccc(-c2[nH]c(-c3ccc(Cl)cc3)nc2SCC(=O)NCC2CCCO2)cc1 (stereo unspecified),.,-2%,.,.,5%,25µM*
COc1cccc(CNC(=O)c2cc3c(=O)oc4ccc(C)cc4c3s2)c1,.,3%,.,.,-1%,-28%
Cc1ccc2nc(SCC(=O)c3ccc(O)cc3O)[nH]c2c1,3.2µM*,5%,-94%,50µM*,-1%,0%
COc1cc2cc(CN(CCCO)S(=O)(=O)c3ccccc3Cl)c(=O)[nH]c2cc1OC,-12%,12%[38.3 µM],1%,-4%,-1%,?
CCOc1ccc(CCNC(=O)c2nn(-c3ccc(OC)cc3)c(=O)c3c2c2ccccc2n3C)cc1OCC,.,2%,.,.,12%,-11%
COc1ccc(NC(=O)/C(C#N)=C/c2ccc(Br)o2)cc1,2%,-2%[38.3 µM],75%,?,1%,0%
Cc1cccc2c(C(O)c3cn(C)c4ccccc34)c[nH]c12 (stereo unspecified),.,.,.,.,.,5%
CCCCCC(=O)NC(=S)Nc1ccccc1C(=O)OC,?,-5%,14µM*,7%,-3%,11%
NC(=S)N/N=C/c1c[nH]c2ccccc12,?,0%,2.5µM*,79µM*,-1%,-4%
S=C(Nc1ccc(Cl)c(Cl)c1)NC1CCN(Cc2ccccc2)CC1,35µM*,27%,?,-5%,19%,-1%
COc1ccccc1/C=C/C=N/NC(=O)CN1CCN(S(=O)(=O)c2ccc(C)cc2)CC1,?,0%,16µM*,5%,-1%,-7%
Cc1csc2nc(COc3ccc(NC(=O)COc4ccccc4F)cc3)cc(=O)n12,.,-1%,.,.,?,-4%
Cc1ccccc1-c1noc(-c2ccc(N3CCCC3)c([N+](=O)[O-])c2)n1,.,0%,.,.,-2%,-1%
Cc1nn(CCC(=O)NNC(=S)Nc2ccc(F)cc2)c(C)c1Br,?,0%,0.89µM*,8%,0%,-2%
O=C(CSc1ncnc2c1oc1ccccc12)NCc1ccco1,20µM*,.,?,28µM*,1%,-1%
CCOC(=O)Cc1csc(NC(=S)NC(=O)c2cccc([N+](=O)[O-])c2)n1,?,2%,11µM*,-34%,0%,1%
CC(C)(C)c1cc(C(=O)/C=C/c2ccc(C(=O)O)cc2)cc(C(C)(C)C)c1,?,.,7.1µM*,-4%,?,.
N#C/C(=C\c1c[nH]c2ccccc12)C(N)=O,-7%,-1%,5%,-2%,0%,-1%
CC1(C)CC2CC(C)(CN2S(=O)(=O)c2ccc(C(=O)Nc3cccc(S(=O)(=O)N4CCOCC4)c3)cc2)C1 (stereo unspecified),0.5µM*,-1%,?,1%,0%,?
COc1cc2nc(SCC(=O)c3ccc(Br)cc3)n3nc(C)nc3c2cc1OC,?,7%,13µM*,-15%,0%,0%
CC(C)CC(=O)NCC1(N(C)C)CCCCC1,.,-1%,.,.,-2%,-1%
Cc1cc2[nH]c(=S)[nH]c2cc1C,2%,-2%,?,35µM*,2%,-3%
COc1ccc(CNC(=O)c2cc3cc(C)ccc3n2C)cc1,.,1%,.,.,0%,?
COc1cc2c(cc1NS(=O)(=O)N1CCCC1)oc1ccccc12,9%,7%[38.3 µM],-39%,-8%,-1%,25µM*
CC1=C(C(N)=O)C(c2cccs2)n2nc(-c3cccc(C)c3)nc2N1 (stereo unspecified),8%,0%,-1%,15%,-1%,-3%
SMILES,Gal4-VP16 FLuc,PINK1 modulator,RORg inh,Sfp inh,Epigenetic derep,ClpP mod
Cc1cccc(C(=O)NCC(=O)OCc2cc(=O)n3nc(CC(C)C)sc3n2)c1,.,0%,.,.,0%,-3%
c1ccc(Sc2cccc3ccccc23)c(CNC2=NCCN2)c1,-14%,-6%,9%,-20%,-1%,3.2µM*
Cc1ccc(NC(=O)CC2SC(=O)NC2=O)cc1 (stereo unspecified),4.5µM*,1%,5µM*,-14%,0%,-3%
COc1ccccc1CNC(=O)CCCn1c(=O)c2ccccc2n(Cc2ccc(F)cc2)c1=O,.,2%,.,.,3%,0%
COc1ccc(NC(=S)NCc2cccnc2)cc1,-21%,0%,-1%,3%,2%,.
Cn1cnc(S(=O)(=O)N2CCCC(C(=O)NCc3ccc(Cl)cc3)C2)c1 (stereo unspecified),.,-1%,.,.,-1%,-1%
C/C(=N\Nc1ccc(Cl)cc1)c1ccccn1,?,-3%[38.3 µM],?,0%,1%,1%
COc1ccc(OC)c(NC(=S)NCCC(c2ccccc2)c2ccccc2)c1,.,-1%,.,.,.,-4%
CN(C)S(=O)(=O)c1ccc(C(=O)Nc2nnc(-c3ccc4c(c3)CCCC4)o2)cc1,0.089µM*,2%,0.13µM*,42%,-1%,-7%
O=C(N/N=C/c1ccnc2ccccc12)c1ccccc1O,-12%,2%,-41%,4%,.,-1%
CCOC(=O)Cc1cc(=O)n2[nH]c(C)c(-c3ccccc3)c2n1,?,1%,13µM*,4%,0%,?
CC(=O)c1ccc(-c2ccc(/C=C(/Sc3n[nH]c(C)n3)C(=O)O)o2)cc1,?,0%,5.6µM*,10µM*,-1%,-4%
Cc1ccc(N(CC(=O)Nc2cc(C)cc(C)c2)S(=O)(=O)c2c(C)noc2C)cc1,11µM*,15%,-28%,15%,.,0%
CCOc1ccc(CCNC(=O)c2ccc(C)c(-n3cnc4cccnc43)c2)cc1,.,0%,.,.,3%,0%
O=C(Cc1cccs1)N/N=C/C=C/c1ccccc1[N+](=O)[O-],-13%,1%,2%,19%,-3%,.
NC(=O)c1nsc(C(=O)N(c2ccc(F)cc2)C(C(=O)NCC2CCCO2)c2c[nH]c3ccccc23)c1N (stereo unspecified),16µM*,2%,-113%,-1%,.,.
CC(NC(=O)CSC1=NCCS1)c1ccccc1 (stereo unspecified),-4%,0%,5µM*,12%,-1%,-2%
C=CCC1NS(=O)(=O)OCC1NC(=O)OCC(Cl)(Cl)Cl (stereo unspecified),13%,0%,4%,19%,.,0%
COc1ccc(/C=N\NC(=O)c2ccccc2F)cc1COc1ccc(F)cc1,-8%,9%,-28%,18%,.,37%
